Assay results reported in PubChem BioAssay AID1159580 (chemical genetic matrix, 2015).
“And” between values parts separate entries of the source, which are not always exact repeats. Identical values can stand only once. About 2,000 (36%) of roughly 5,500 compounds were called active. Not shown: some 18% with an inconclusive outcome. No stated cut-off is given here; in the data, active means normalized growth mostly below about 0.91 (no sharp cut-off); inconclusive means no clear call, values can overlap the other calls; inactive means mostly above about 0.92. The list shows a part of the results.

Experiment: chemical genetic growth profiling, strain panel (AID 1159580);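 further: tested at 20 µM; growth read once vehicle control cultures reached saturation at 30 °C; 1 = growth at the plate median or of vehicle wells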
Details: growth OD

Measured: normalized growth

O=C1CCC(N2C(=O)c3ccccc3C2=O)C(=O)N1 (stereo unspecified)
inactive: S. cerevisiae deletion strains, locus YJR075W, strain HOC1, stronger effect = lower value 0.972 and 1.02 | S. cerevisiae deletion strains, locus YKL009W, strain mrt4, stronger effect = lower value 1.03 | S. cerevisiae deletion strains, locus YKL068W, stronger effect = lower value 0.997 | S. cerevisiae deletion strains, locus YKL085W, strain MDH1 (second series), stronger effect = lower value 1.03 | S. cerevisiae deletion strains, locus YKL085W, strain MDH1, stronger effect = lower value 1.03 | S. cerevisiae deletion strains, locus YKL160W, strain elf1, stronger effect = lower value 1 | S. cerevisiae deletion strains, locus YKL190W, strain CNB1, stronger effect = lower value 1.02 | S. cerevisiae deletion strains, locus YKR001C, strain vps1, stronger effect = lower value 0.969 | S. cerevisiae deletion strains, locus YKR026C, strain gcn3, stronger effect = lower value 1.02 | S. cerevisiae deletion strains, locus YKR091W, strain srl3, stronger effect = lower value 1.02 | S. cerevisiae deletion strains, locus YLL001W, strain dnm1, stronger effect = lower value 1.04 | S. cerevisiae deletion strains, locus YLL026W, stronger effect = lower value 1.01 | S. cerevisiae deletion strains, locus YLL041C, strain sdh2, stronger effect = lower value 1.03 | S. cerevisiae deletion strains, locus YLR027C, strain aat2, stronger effect = lower value 1 | S. cerevisiae deletion strains, locus YLR039C, strain RIC1, stronger effect = lower value 1.03 | S. cerevisiae deletion strains, locus YLR058C, strain SHM2, stronger effect = lower value 1.01 | S. cerevisiae deletion strains, locus YLR102C, strain apc9, stronger effect = lower value 0.991 | S. cerevisiae deletion strains, locus YLR113W, strain HOG1, stronger effect = lower value 0.971 | S. cerevisiae deletion strains, locus YLR221C, strain rsa3, stronger effect = lower value 1.03 | S. cerevisiae deletion strains, locus YLR258W, strain gsy2, stronger effect = lower value 1.02 | S. cerevisiae deletion strains, locus YLR262C, strain YPT6 (second series), stronger effect = lower value 1.02 | S. cerevisiae deletion strains, locus YLR262C, strain YPT6, stronger effect = lower value 1.05 | S. cerevisiae deletion strains, locus YLR268W, strain sec22, stronger effect = lower value 0.985 | S. cerevisiae deletion strains, locus YLR320W, strain mms22, stronger effect = lower value 1.03 | S. cerevisiae deletion strains, locus YLR330W, strain CHS5, stronger effect = lower value 1 | S. cerevisiae deletion strains, locus YLR342W, strain FKS1 (second series), stronger effect = lower value 0.991 | S. cerevisiae deletion strains, locus YLR342W, strain FKS1, stronger effect = lower value 1.01 | S. cerevisiae deletion strains, locus YLR357W, strain rsc2, stronger effect = lower value 0.997 | S. cerevisiae deletion strains, locus YLR370C, strain arc18, stronger effect = lower value 1.03 | S. cerevisiae deletion strains, locus YLR371W, strain rom2, stronger effect = lower value 0.983 | S. cerevisiae deletion strains, locus YLR384C, strain iki3, stronger effect = lower value 1.03 | S. cerevisiae deletion strains, locus YLR418C, strain cdc73, stronger effect = lower value 0.977 | S. cerevisiae deletion strains, locus YML016C, strain PPZ1, stronger effect = lower value 1.01 | S. cerevisiae deletion strains, locus YML032C, strain rad52, stronger effect = lower value 0.979 | S. cerevisiae deletion strains, locus YML120C, strain ndi1, stronger effect = lower value 1.04 | S. cerevisiae deletion strains, locus YML124C, strain tub3, stronger effect = lower value 0.988 | S. cerevisiae deletion strains, locus YMR058W, strain fet3, stronger effect = lower value 1.02 | S. cerevisiae deletion strains, locus YMR078C, strain ctf18, stronger effect = lower value 0.998 | S. cerevisiae deletion strains, locus YMR125W, strain sto1, stronger effect = lower value 1.01 | S. cerevisiae deletion strains, locus YMR129W, stronger effect = lower value 1.02 | S. cerevisiae deletion strains, locus YMR205C, strain PFK2, stronger effect = lower value 1.01 | S. cerevisiae deletion strains, locus YMR223W, strain ubp8, stronger effect = lower value 0.981 | S. cerevisiae deletion strains, locus YMR231W, strain pep5, stronger effect = lower value 1.01 | S. cerevisiae deletion strains, locus YMR263W, strain SAP30, stronger effect = lower value 1.02 and 1 | S. cerevisiae deletion strains, locus YMR307W, strain GAS1, stronger effect = lower value 1.01 and 0.996 | S. cerevisiae deletion strains, locus YNL067W, strain RPL9B, stronger effect = lower value 1.02 | S. cerevisiae deletion strains, locus YNL071W, strain lat1, stronger effect = lower value 1.03 | S. cerevisiae deletion strains, locus YNL128W, strain TEP1, stronger effect = lower value 1.02 | S. cerevisiae deletion strains, locus YNL153C, strain GIM3, stronger effect = lower value 1.02 | S. cerevisiae deletion strains, locus YNL175C, strain NOP13, stronger effect = lower value 0.997 | S. cerevisiae deletion strains, locus YNL183C, strain NPR1, stronger effect = lower value 0.927 | S. cerevisiae deletion strains, locus YNL197C, strain WHI3, stronger effect = lower value 0.986 | S. cerevisiae deletion strains, locus YNL209W, strain ssb2, stronger effect = lower value 1.02 | S. cerevisiae deletion strains, locus YNL224C, strain SQS1, stronger effect = lower value 0.991 | S. cerevisiae deletion strains, locus YNL233W, strain BNI4, stronger effect = lower value 1.02 | S. cerevisiae deletion strains, locus YNL248C, strain rpa49, stronger effect = lower value 0.957 | S. cerevisiae deletion strains, locus YNL250W, strain rad50, stronger effect = lower value 1 | S. cerevisiae deletion strains, locus YNL271C, strain bni1, stronger effect = lower value 0.986 | S. cerevisiae deletion strains, locus YNL298W, strain CLA4, stronger effect = lower value 1 | S. cerevisiae deletion strains, locus YNL307C, strain MCK1, stronger effect = lower value 0.987 | S. cerevisiae deletion strains, locus YNL322C, strain KRE1 (second series), stronger effect = lower value 1.02 | S. cerevisiae deletion strains, locus YNL322C, strain KRE1, stronger effect = lower value 1.01 | S. cerevisiae deletion strains, locus YNR049C, strain mso1, stronger effect = lower value 1.01 | S. cerevisiae deletion strains, locus YNR052C, strain pop2, stronger effect = lower value 0.991 | S. cerevisiae deletion strains, locus YOL006C, strain TOP1, stronger effect = lower value 1.01 | S. cerevisiae deletion strains, locus YOL012C, strain htz1 0.819 | S. cerevisiae deletion strains, locus YOL147C, strain pex11, stronger effect = lower value 0.989 | S. cerevisiae deletion strains, locus YOR001W, strain rrp6, stronger effect = lower value 1.01 | S. cerevisiae deletion strains, locus YOR061W, strain CKA2, stronger effect = lower value 1.02 | S. cerevisiae deletion strains, locus YOR069W, strain VPS5, stronger effect = lower value 1.01 | S. cerevisiae deletion strains, locus YOR070C, strain gyp1, stronger effect = lower value 1.02 | S. cerevisiae deletion strains, locus YOR080W, strain dia2, stronger effect = lower value 1.02 | S. cerevisiae deletion strains, locus YOR083W, strain WHI5 (second series), stronger effect = lower value 1.01 | S. cerevisiae deletion strains, locus YOR083W, strain WHI5, stronger effect = lower value 1.01 | S. cerevisiae deletion strains, locus YOR106W, strain vam3, stronger effect = lower value 1.01 | S. cerevisiae deletion strains, locus YOR136W, strain idh2, stronger effect = lower value 0.981 | S. cerevisiae deletion strains, locus YOR144C, strain elg1, stronger effect = lower value 0.998 | S. cerevisiae deletion strains, locus YOR184W, strain ser1, stronger effect = lower value 0.981 | S. cerevisiae deletion strains, locus YOR231W, strain MKK1, stronger effect = lower value 0.976 | S. cerevisiae deletion strains, locus YOR265W, strain rbl2, stronger effect = lower value 1.01 | S. cerevisiae deletion strains, locus YOR270C, strain vph1, stronger effect = lower value 1.04 | S. cerevisiae deletion strains, locus YOR290C, strain snf2, stronger effect = lower value 1.01 | S. cerevisiae deletion strains, locus YOR316C, strain cot1, stronger effect = lower value 0.997 | S. cerevisiae deletion strains, locus YPL051W, strain arl3, stronger effect = lower value 1 | S. cerevisiae deletion strains, locus YPL055C, strain LGE1, stronger effect = lower value 1.05 | S. cerevisiae deletion strains, locus YPL078C, strain atp4, stronger effect = lower value 1.01 | S. cerevisiae deletion strains, locus YPL106C, strain sse1, stronger effect = lower value 1.03 | S. cerevisiae deletion strains, locus YPL240C, strain hsp82, stronger effect = lower value 1.02 | S. cerevisiae deletion strains, locus YPL241C, strain CIN2, stronger effect = lower value 1.01 | S. cerevisiae deletion strains, locus YPL256C, strain CLN2, stronger effect = lower value 0.968 | S. cerevisiae deletion strains, locus YPR119W, strain clb2, stronger effect = lower value 0.979 | S. cerevisiae deletion strains, locus YPR141C, strain kar3, stronger effect = lower value 0.988 | S. cerevisiae deletion strains, locus YPR163C, strain tif3, stronger effect = lower value 0.998 | S. cerevisiae deletion strains, locus YPR167C, strain met16, stronger effect = lower value 0.99 | S. cerevisiae deletion strains, strain wtn01, stronger effect = lower value 0.983 | S. cerevisiae strains, strain wild type, stronger effect = lower value 1.01
